About 7,900 targets were measured; listed, in parts, are those with a hit and a random draw of the rest. About 0.6% of all pairs of compound and target were hits.

Chain of UniProt Q6NT16 (Q6NT16 whole entry, looked up): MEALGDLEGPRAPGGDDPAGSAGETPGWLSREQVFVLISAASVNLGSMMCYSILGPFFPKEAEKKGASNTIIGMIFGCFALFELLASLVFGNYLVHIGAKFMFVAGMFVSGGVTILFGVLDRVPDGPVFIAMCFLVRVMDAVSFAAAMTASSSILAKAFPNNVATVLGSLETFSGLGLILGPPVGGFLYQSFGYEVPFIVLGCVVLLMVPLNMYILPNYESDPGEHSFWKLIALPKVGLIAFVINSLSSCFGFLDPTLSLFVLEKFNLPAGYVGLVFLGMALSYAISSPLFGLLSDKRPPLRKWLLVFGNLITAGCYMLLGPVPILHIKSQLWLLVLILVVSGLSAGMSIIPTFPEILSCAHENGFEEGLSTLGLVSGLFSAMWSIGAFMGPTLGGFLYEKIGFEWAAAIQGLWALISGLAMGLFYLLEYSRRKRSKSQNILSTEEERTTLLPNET
Chain of UniProt Q8NBX0 (Q8NBX0 whole entry, looked up): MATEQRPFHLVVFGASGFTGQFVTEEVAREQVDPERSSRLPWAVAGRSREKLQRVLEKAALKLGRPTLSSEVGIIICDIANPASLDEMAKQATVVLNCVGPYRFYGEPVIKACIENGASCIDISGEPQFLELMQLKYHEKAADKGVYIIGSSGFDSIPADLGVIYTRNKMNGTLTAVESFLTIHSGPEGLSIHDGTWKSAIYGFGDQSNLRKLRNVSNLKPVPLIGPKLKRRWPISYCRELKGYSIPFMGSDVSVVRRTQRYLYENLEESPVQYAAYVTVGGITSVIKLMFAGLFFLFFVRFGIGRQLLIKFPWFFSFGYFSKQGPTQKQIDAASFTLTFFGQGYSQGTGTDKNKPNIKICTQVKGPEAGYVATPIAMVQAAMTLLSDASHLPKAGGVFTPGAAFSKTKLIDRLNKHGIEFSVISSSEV
Chain of UniProt Q15418 (Q15418 whole entry, looked up): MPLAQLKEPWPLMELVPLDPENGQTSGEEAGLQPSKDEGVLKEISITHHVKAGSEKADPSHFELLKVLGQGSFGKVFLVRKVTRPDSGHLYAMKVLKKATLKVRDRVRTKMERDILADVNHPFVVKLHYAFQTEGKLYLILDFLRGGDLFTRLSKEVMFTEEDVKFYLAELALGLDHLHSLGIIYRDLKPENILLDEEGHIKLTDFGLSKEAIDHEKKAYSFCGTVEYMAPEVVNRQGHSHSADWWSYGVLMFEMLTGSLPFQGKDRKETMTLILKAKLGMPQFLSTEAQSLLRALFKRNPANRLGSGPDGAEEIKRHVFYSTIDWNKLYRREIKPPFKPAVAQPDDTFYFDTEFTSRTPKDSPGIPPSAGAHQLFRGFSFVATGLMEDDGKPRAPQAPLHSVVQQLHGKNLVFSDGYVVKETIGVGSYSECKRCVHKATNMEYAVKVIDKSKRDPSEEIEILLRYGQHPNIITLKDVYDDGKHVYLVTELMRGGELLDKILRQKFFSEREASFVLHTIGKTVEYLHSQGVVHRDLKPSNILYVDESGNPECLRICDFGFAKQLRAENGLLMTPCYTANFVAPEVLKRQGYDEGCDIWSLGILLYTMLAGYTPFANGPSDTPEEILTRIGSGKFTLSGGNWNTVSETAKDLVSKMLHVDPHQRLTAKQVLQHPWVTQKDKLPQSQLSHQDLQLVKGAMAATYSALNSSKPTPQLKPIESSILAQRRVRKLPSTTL
Chain of UniProt P52306 (P52306 whole entry, looked up): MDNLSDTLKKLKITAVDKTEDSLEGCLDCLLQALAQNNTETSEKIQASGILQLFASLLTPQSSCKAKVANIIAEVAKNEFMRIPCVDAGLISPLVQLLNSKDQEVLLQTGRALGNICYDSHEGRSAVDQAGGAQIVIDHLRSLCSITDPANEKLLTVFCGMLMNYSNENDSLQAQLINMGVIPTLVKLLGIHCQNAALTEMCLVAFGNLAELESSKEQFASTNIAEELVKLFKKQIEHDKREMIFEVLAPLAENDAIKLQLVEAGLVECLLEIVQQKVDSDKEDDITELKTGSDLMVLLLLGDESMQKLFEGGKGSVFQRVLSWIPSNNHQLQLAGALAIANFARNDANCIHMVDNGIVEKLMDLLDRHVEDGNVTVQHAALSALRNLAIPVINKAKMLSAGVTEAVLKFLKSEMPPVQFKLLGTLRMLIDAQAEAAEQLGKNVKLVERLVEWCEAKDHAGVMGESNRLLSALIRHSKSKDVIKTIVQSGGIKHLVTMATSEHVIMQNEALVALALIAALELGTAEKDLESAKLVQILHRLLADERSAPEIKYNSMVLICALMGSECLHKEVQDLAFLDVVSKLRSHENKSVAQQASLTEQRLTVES
Chain of UniProt Q14151 (Q14151 whole entry, looked up): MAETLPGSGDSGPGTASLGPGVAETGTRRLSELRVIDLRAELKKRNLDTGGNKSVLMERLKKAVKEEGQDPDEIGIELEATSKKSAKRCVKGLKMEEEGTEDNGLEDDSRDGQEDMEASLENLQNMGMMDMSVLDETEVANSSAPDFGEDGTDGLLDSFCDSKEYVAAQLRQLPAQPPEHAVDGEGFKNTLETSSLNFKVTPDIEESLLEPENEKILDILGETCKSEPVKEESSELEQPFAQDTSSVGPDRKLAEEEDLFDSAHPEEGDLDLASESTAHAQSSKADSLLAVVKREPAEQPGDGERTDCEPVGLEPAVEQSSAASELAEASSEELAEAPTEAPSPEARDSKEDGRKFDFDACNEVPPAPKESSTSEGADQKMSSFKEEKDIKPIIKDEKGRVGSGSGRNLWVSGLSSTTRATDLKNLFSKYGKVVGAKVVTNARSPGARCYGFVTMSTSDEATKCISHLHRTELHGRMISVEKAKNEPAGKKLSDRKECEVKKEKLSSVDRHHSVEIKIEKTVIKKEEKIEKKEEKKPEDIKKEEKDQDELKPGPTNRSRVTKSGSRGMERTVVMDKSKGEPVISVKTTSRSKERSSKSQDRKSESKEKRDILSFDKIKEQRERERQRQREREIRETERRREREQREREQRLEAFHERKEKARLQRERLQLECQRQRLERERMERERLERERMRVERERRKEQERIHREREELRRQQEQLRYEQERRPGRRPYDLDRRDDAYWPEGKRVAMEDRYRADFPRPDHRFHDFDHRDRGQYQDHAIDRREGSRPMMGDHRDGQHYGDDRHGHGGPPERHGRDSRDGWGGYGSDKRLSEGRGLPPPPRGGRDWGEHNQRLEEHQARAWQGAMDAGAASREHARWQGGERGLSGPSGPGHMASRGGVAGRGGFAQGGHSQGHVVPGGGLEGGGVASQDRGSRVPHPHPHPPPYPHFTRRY
Chain of UniProt O75792 (O75792 whole entry, looked up): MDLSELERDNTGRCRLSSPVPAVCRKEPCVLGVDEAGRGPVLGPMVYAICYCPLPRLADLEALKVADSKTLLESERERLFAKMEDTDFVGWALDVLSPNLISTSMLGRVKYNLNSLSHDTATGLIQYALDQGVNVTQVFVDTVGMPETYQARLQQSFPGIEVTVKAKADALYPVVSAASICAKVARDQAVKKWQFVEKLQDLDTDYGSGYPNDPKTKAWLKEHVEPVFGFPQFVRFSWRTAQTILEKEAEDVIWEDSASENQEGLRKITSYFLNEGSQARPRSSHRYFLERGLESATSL
Chain of UniProt Q8TBN0 (Q8TBN0 whole entry, looked up): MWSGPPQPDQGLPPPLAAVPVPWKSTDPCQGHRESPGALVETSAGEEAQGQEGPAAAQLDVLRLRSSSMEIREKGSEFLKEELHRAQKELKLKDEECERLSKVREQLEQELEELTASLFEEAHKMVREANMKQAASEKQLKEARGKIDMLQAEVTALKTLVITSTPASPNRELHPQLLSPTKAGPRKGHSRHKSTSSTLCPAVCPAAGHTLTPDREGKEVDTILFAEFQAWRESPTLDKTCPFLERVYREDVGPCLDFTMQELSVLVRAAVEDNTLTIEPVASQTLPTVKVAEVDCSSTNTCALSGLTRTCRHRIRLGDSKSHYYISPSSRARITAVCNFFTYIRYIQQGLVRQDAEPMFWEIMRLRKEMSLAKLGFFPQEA
Chain of UniProt O43665 (O43665 whole entry, looked up): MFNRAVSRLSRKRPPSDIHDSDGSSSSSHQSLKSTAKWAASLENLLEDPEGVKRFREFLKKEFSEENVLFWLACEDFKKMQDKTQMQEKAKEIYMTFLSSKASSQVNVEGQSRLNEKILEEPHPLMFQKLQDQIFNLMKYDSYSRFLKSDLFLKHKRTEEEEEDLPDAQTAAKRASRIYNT
Chain of UniProt O00767 (O00767 whole entry, looked up): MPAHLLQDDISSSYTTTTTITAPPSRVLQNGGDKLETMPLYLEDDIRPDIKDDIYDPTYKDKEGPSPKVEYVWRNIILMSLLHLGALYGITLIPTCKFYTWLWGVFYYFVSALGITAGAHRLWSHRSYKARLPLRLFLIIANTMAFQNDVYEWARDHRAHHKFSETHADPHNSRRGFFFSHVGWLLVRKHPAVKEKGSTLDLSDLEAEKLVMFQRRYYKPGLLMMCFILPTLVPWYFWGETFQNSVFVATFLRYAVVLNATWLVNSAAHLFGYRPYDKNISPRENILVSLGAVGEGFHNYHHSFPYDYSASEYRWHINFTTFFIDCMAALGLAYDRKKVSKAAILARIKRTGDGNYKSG
Chain of UniProt Q99719 (Q99719 whole entry, looked up): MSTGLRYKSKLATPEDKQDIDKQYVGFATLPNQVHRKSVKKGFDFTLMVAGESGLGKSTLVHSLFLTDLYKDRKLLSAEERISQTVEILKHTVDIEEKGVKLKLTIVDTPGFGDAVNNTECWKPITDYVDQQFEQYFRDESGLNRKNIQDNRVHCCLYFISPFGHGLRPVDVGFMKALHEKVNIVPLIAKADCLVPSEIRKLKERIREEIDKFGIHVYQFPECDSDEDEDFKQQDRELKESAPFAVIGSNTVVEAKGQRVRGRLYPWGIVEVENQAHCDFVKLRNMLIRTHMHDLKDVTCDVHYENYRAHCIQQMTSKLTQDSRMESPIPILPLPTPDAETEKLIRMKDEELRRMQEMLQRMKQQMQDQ
Chain of UniProt P63208 (P63208 whole entry, looked up): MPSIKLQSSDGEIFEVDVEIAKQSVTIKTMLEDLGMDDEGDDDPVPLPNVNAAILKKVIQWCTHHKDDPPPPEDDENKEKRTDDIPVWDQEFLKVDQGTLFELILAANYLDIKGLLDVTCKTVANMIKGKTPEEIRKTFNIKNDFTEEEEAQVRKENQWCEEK

Compound in the first assay: C[C@H](C1=CC=C(C=C1)C(=O)NC2=C3C=CNC3=NC=C2)N
As to the kind of experiment: log2 fold change, soluble protein after heating vs DMSO (PISA); higher = thermal stabilisation; K562 cells, 10 uM, 30 min; active = over 0.2 and 3.5 SD of the protein, either way, in both replicates (recomputed). Summed up: (§1)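 K562 cells at 2×10^6 cells/mL were treated for 30 min with 10 μM compound, and aliquots were heated for 3 min over 48°C-58°C before pooling. Extraction used PBS with 0.5% NP-40 at 4°C, and soluble protein was the supernatant after 21,000xg for 90 min, measured by TMTpro 16plex LC-MS/MS with channel sums equalised. Thermal stability values, relative to control samples and from duplicates, are log2 fold changes.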
In the case of SIDT2 isoform 2 (UniProt Q8NBJ9), the log2 fold change is -0.004 (inactive).
Consider ROR2 (UniProt Q01974), for which the log2 fold change was -0.031 (inactive).
On the same count and under the same terms, as for RAP1GDS1 isoform 5 (UniProt P52306), the figure is 0.009 (inactive); as for SKP1 (UniProt P63208), -0.19 (inactive); as for REL (UniProt Q04864), 0.02 (inactive).
Same read-out and setting: as for SERINC3 (UniProt Q13530), the figure is 0.225 (inactive).
The same measure, in the same setting: the value for RPS9 (UniProt P46781) was 0.278 (inactive); that for RB1CC1 (UniProt Q8TDY2) was 0.033 (inactive); that for SAFB2 (UniProt Q14151) was 0.164 (inactive).
Regarding RAB3IL1 (UniProt Q8TBN0), the log2 fold change is 0.031 (inactive).
Still for that read-out and setting: as for RPS6KA1 isoform 2 (UniProt Q15418), the figure is -0.066 (inactive); as for RPRD1B (UniProt Q9NQG5), -0.042 (inactive); as for RPS3 (UniProt P23396), 0.203 (inactive).
On the same count and under the same terms, as for SEC24A (UniProt O95486), the figure is 0.001 (inactive); as for SCCPDH (UniProt Q8NBX0), -0.093 (inactive); as for RPS27A (UniProt P62979), 0.088 (inactive).
Same read-out and setting: the value for ROCK2 (UniProt O75116) was 0.392 (active); that for SACM1L (UniProt Q9NTJ5) was -0.094 (inactive); that for RPA1 (UniProt P27694) was 0.036 (inactive).
For the target RNASEH2A (UniProt O75792), the log2 fold change is -0.032 (inactive).
Still for that read-out and setting: the value for RGS10 (UniProt O43665) was -0.231 (inactive); that for SDHAF2 (UniProt Q9NX18) was -0.111 (inactive); that for SEPTIN5 (UniProt Q99719) was -0.036 (inactive).
Still for that read-out and setting: the value for SAMD4B (UniProt Q5PRF9) was 0.009 (inactive).
The same measure, in the same setting: the value for SCD (UniProt O00767) was -0.068 (inactive); that for SEC23IP (UniProt Q9Y6Y8) was 0.039 (inactive); that for SLC18B1 (UniProt Q6NT16) was -0.034 (inactive).
Consider SAAL1 (UniProt Q96ER3), for which the log2 fold change is 0.008 (inactive).
Still for that read-out and setting: as for SENP6 (UniProt Q9GZR1), the figure is -0.002 (inactive); as for RPS12 (UniProt P25398), 0.165 (inactive); as for RANBP2 (UniProt P49792), 0.103 (inactive).
On to RETREG3 (UniProt Q86VR2), for which the log2 fold change is 0.024 (inactive).

Compound in another assay: C[C@H](Nc1ncnc2nc[nH]c12)c1cc2cccc(Cl)c2c(=O)n1-c1ccccc1 [duvelisib]
The assay is described as above. A digest of the protocol: as §1
As to SIDT2 isoform 2 (UniProt Q8NBJ9), the log2 fold change is 0.059 (inactive).
On the same count and under the same terms, as for ROR2 (UniProt Q01974), the figure is 0.049 (inactive); as for RAP1GDS1 isoform 5 (UniProt P52306), -0.009 (inactive); as for SKP1 (UniProt P63208), -0.054 (inactive).
On the same count and under the same terms, the value for REL (UniProt Q04864) was -0.034 (inactive); that for SERINC3 (UniProt Q13530) was 0.162 (inactive).
For RPS9 (UniProt P46781), the log2 fold change is -0.146 (inactive).
For the target RB1CC1 (UniProt Q8TDY2), the log2 fold change was -0.006 (inactive).
The same measure, in the same setting: the value for SAFB2 (UniProt Q14151) was -0.155 (inactive); that for RAB3IL1 (UniProt Q8TBN0) was 0.026 (inactive); that for RPS6KA1 isoform 2 (UniProt Q15418) was 0.03 (inactive).
On the same count and under the same terms, as for RPRD1B (UniProt Q9NQG5), the figure is 0.078 (inactive).
Still for that read-out and setting: the value for RPS3 (UniProt P23396) was -0.06 (inactive); that for SEC24A (UniProt O95486) was 0.038 (inactive).
In the case of SCCPDH (UniProt Q8NBX0), the log2 fold change was 0.068 (inactive).
On the same count and under the same terms, as for RPS27A (UniProt P62979), the figure is -0.218 (inactive); as for ROCK2 (UniProt O75116), 0.025 (inactive).
In the case of SACM1L (UniProt Q9NTJ5), the log2 fold change was 0.031 (inactive).
Same read-out and setting: as for RPA1 (UniProt P27694), the figure is -0.035 (inactive); as for RNASEH2A (UniProt O75792), 0.011 (inactive).
On the same count and under the same terms, as for RGS10 (UniProt O43665), the figure is 0.008 (inactive); as for SDHAF2 (UniProt Q9NX18), 0.082 (inactive).
Take SEPTIN5 (UniProt Q99719): the log2 fold change is 0.002 (inactive).
Still for that read-out and setting: the value for SAMD4B (UniProt Q5PRF9) was -0.067 (inactive); that for SCD (UniProt O00767) was 0.007 (inactive); that for SEC23IP (UniProt Q9Y6Y8) was 0.021 (inactive).
As for SLC18B1 (UniProt Q6NT16), the log2 fold change was 0.047 (inactive).
Take SAAL1 (UniProt Q96ER3): the log2 fold change was 0.036 (inactive).
Still for that read-out and setting: as for SENP6 (UniProt Q9GZR1), the figure is 0.024 (inactive); as for RPS12 (UniProt P25398), -0.061 (inactive); as for RANBP2 (UniProt P49792), 0.065 (inactive).
Same read-out and setting: the value for RETREG3 (UniProt Q86VR2) was 0.005 (inactive).

Compound in the next assay: Cc1cc(Nc2cc(CN3CCOCC3)c3nc(C)c(Cc4ccc(Cl)cc4F)n3n2)n[nH]1 [gandotinib]
Described as above. A digest of the protocol: as §1
For SIDT2 isoform 2 (UniProt Q8NBJ9), the log2 fold change was 0.006 (inactive).
Still for that read-out and setting: as for ROR2 (UniProt Q01974), the figure is -0.007 (inactive).
Same read-out and setting: as for RAP1GDS1 isoform 5 (UniProt P52306), the figure is -0.066 (inactive).
The same measure, in the same setting: as for SKP1 (UniProt P63208), the figure is -0.035 (inactive); as for REL (UniProt Q04864), -0.321 (inactive).
For SERINC3 (UniProt Q13530), the log2 fold change was -0.088 (inactive).
The same measure, in the same setting: the value for RPS9 (UniProt P46781) was 0.188 (inactive); that for RB1CC1 (UniProt Q8TDY2) was 0.132 (inactive).
The same measure, in the same setting: the value for SAFB2 (UniProt Q14151) was 0.184 (inactive).
Still for that read-out and setting: as for RAB3IL1 (UniProt Q8TBN0), the figure is 0.012 (inactive).
For the target RPS6KA1 isoform 2 (UniProt Q15418), the log2 fold change was -0.199 (inactive).
Still for that read-out and setting: the value for RPRD1B (UniProt Q9NQG5) was -0.227 (inactive); that for RPS3 (UniProt P23396) was 0.134 (inactive).
Still for that read-out and setting: the value for SEC24A (UniProt O95486) was -0.148 (inactive).
Same read-out and setting: the value for SCCPDH (UniProt Q8NBX0) was 0.313 (inactive).
With RPS27A (UniProt P62979), the log2 fold change was 0.347 (inactive).
Still for that read-out and setting: as for ROCK2 (UniProt O75116), the figure is -0.049 (inactive); as for SACM1L (UniProt Q9NTJ5), -0.065 (inactive); as for RPA1 (UniProt P27694), -0.103 (inactive).
On the same count and under the same terms, the value for RNASEH2A (UniProt O75792) was 0.156 (inactive).
Same read-out and setting: the value for RGS10 (UniProt O43665) was -0.023 (inactive); that for SDHAF2 (UniProt Q9NX18) was 0.057 (inactive); that for SEPTIN5 (UniProt Q99719) was -0.023 (inactive).
As to SAMD4B (UniProt Q5PRF9), the log2 fold change was -0.135 (inactive).
SCD (UniProt O00767): the log2 fold change was -0.061 (inactive).
Still for that read-out and setting: as for SEC23IP (UniProt Q9Y6Y8), the figure is -0.212 (inactive); as for SLC18B1 (UniProt Q6NT16), 0.092 (inactive).
For the target SAAL1 (UniProt Q96ER3), the log2 fold change was 0.022 (inactive).
The same measure, in the same setting: as for SENP6 (UniProt Q9GZR1), the figure is -0.056 (inactive).
With RPS12 (UniProt P25398), the log2 fold change is 0.124 (inactive).
Same read-out and setting: as for RANBP2 (UniProt P49792), the figure is -0.066 (inactive).
Same read-out and setting: the value for RETREG3 (UniProt Q86VR2) was 0.007 (inactive).
